From PubChem
Shown are actives, neighbours in structure and some others; about 1.5% of the full set was active somewhere.
E coli Lon inh – E. coli protease La inhibition; AID 602123; actives 0.42% (n = 360,000); purified E. coli Lon protease, fluorescence polarization; inhibition, % at 7.94 µM; P0A9M0; in the data active = inhibition above about 13%, passing the limit was not always enough;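 note: 0% = enzyme with probe and DMSO and 100% = no enzyme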
GLD-1 TGE inh – GLD-1-TGE RNA interaction inhibition (C. elegans). Q17339. purified GLD-1 + fluorescein TGE RNA, fluorescence polarization. inhibition, % at 5.96 µM. actives 0.44% (n = 320,000). AID 2280;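 active = percent inhibition above a per-plate cutoff, the plate mean of test compounds plus 3 SD, cut at about 30% in these data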;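 note: 0% = DMSO wells with GLD-1 and probe and 100% = wells lacking GLD-1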
EBV gp42 block – blocks Epstein-Barr virus glycoprotein 42 binding; Q1HVG2; Fluorescence polarization binding assay, mP read-out; inhibition, % (tested at 21.74 µM); actives 0.42% (n = 220,000); AID 1085; in the data active = inhibition above about 50%
MEX-5 binding – C. elegans MEX-5 TCR-2 RNA binding activity; MEX-5/FITC-TCR2 RNA binding, fluorescence polarization; active compounds read low; AID 1832; activity score (negative = inhibition of binding), % at 10 µM; actives 0.38% (n = 300,000); Q9XUB2;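 active = inhibition past about -25% in most replicates, and total fluorescence under double the plate's negative control median, limit read from the data; inconclusive = replicates evenly split on the limit, or fluorescence at least double controls; inactive = too little inhibition in most replicates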;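 note: 0% = DMSO and -100% = 5 µM competing unlabeled TCR2 RNA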
Target sequence (Q9XUB2 whole entry, looked up): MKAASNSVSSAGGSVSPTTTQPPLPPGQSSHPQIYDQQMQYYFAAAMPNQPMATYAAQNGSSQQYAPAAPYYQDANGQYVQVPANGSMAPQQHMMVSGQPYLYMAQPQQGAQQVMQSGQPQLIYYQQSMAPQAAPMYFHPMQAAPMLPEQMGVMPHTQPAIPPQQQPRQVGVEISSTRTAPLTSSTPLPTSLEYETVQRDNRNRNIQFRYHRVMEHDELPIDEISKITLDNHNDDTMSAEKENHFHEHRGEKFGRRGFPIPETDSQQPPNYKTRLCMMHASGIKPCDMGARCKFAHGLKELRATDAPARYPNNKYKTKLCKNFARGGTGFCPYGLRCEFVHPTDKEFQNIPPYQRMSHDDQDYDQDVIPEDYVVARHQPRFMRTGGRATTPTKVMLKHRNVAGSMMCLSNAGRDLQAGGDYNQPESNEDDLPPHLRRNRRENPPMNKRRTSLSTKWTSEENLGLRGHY
Bcl-xL primary – inhibitors of human Bcl-xL | Q07817 | inhibition, % at 10.9 µM | actives 0.7% (n = 320,000) | GST-Bcl-xL / FITC-Bim BH3 peptide fluorescence polarization | AID 2129;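 active = inhibition above the mean of all tested compounds plus 3 SD, cutoff set per campaign, cut at about 30% in these data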;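 note: 0% = DMSO wells and 100% = unlabeled Bim-BH3 peptide competitor; inhibitors lower millipolarization by displacing the labeled peptide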
Target sequence (Q07817 whole entry, looked up): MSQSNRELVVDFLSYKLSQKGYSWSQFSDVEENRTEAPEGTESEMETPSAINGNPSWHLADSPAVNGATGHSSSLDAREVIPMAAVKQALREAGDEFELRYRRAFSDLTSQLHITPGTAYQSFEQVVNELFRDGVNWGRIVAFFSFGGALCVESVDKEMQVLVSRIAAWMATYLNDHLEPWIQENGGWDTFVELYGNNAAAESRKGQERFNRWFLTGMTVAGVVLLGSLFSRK
MCL1 BIM primary – disrupts human MCL1 binding to BIM-BH3 peptide; GST-MCL1 / FITC-Bim-BH3 fluorescence polarization; inhibition, % at 10.9 µM; actives 0.68% (n = 320,000); AID 2057;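 active = inhibition above the mean inhibition of all tested compounds plus 3 SD, set per campaign, cut at about 40% in these data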;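 note: 0% = DMSO wells and 100% = unlabeled Bim-BH3 peptide control; higher means more loss of mP so more displacement of Bim peptide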
Bcl-xL conf – counter-screen for MCL1 inhibitors: confirmation of human Bcl-xL inhibitors; shares compounds with MCL1 BIM primary; GST-Bcl-xL / FITC-Bim BH3 peptide FP binding; inhibition, % at 10.9 µM; actives 54% (n = 1,700); AID 2166;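 active = inhibition above a cutoff equal to the mean inhibition of all tested compounds plus 3 SD, cut at about 30% in these data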;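 note: 0% = DMSO wells and 100% = unlabeled Bim BH3 control peptide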
MCL1 BIM confirm – MCL1-BIM-BH3 interaction inhibition, confirmation. GST-MCL1 / FITC-Bim-BH3 fluorescence polarization. shares compounds with MCL1 BIM primary. AID 2168. actives 61% (n = 1,700). inhibition, % at 10.9 µM;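 active = inhibition above the average of all tested compounds plus 3 SD, cut at about 40% in these data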;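 note: 0% = DMSO wells and 100% = unlabeled Bim-BH3 control peptide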
GLD-1 TGE cf – confirmation of C. elegans GLD-1 TGE RNA binding inhibitors. shares compounds with GLD-1 TGE inh. GLD-1/FL-TGE RNA fluorescence polarization, biochemical. inhibition, % at 5.96 µM. actives 10% (n = 550);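 active = average inhibition across triplicates above the hit cutoff set in the primary screen, cut at about 32% in these data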;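 note: 0% = GLD-1 with RNA probe and DMSO and 100% = wells lacking GLD-1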
eLon confirm – E. coli Lon inhibition confirmation; shares compounds with E coli Lon inh; purified E. coli Lon, fluorescence polarization; inhibition, % at 7.94 µM; actives 31% (n = 1,400); AID 602230; in the data active = inhibition above about 16%;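 note: 0% = enzyme with probe and DMSO and 100% = no enzyme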
* marks the source's active call; other numbers are inactive results.

O=C(Cn1sc2ccccc2c1=O)Nc1ccccc1 was read as E coli Lon inh 15.7.
`CC(=O)Nc1ccc2nc3c(=O)n(C)c(=O)n(C)c3nc2c1` gave E coli Lon inh 68.2*, GLD-1 TGE inh 65.3*, EBV gp42 block 102.1*, MEX-5 binding -12.8, Bcl-xL primary 131.8*, MCL1 BIM primary 190.3*, Bcl-xL conf 145.6*, MCL1 BIM confirm 190.1* and eLon confirm 64.2*.
CC(C)c1[nH]nc2c1C1(CCN(Cc3ccccc3)CC1)C(C#N)=C(N)O2 was read as E coli Lon inh 29.8*, GLD-1 TGE inh 57.4*, EBV gp42 block -4.0, MEX-5 binding -1.2, Bcl-xL primary 104.0*, MCL1 BIM primary 113.9*, Bcl-xL conf -0.1, MCL1 BIM confirm -11.6 and eLon confirm -9.2.
Cc1ccc(C2C(C(=O)c3cccs3)=C(O)C(=O)N2c2nnc(C)s2)cc1 (stereo not drawn) was read as E coli Lon inh 29.3*, GLD-1 TGE inh 101.5*, EBV gp42 block 123.0*, MEX-5 binding -67.0*, Bcl-xL primary 96.0*, MCL1 BIM primary 86.3*, Bcl-xL conf 122.8*, MCL1 BIM confirm 142.7* and eLon confirm 60.7*.
COc1ccc(/C=N/N=C2/CC(C)(C)Cc3n[nH]c(=O)cc32)cc1 was read as E coli Lon inh 44.7*, GLD-1 TGE inh 120.4*, EBV gp42 block 70.4*, MEX-5 binding -81.3*, Bcl-xL primary 138.0*, MCL1 BIM primary 155.2*, Bcl-xL conf 49.5*, MCL1 BIM confirm 63.4* and eLon confirm 20.9*.
COc1cccc(=O)c2c(C)n(-c3ccc(C(=O)O)cc3)c(C)c12 was read as E coli Lon inh 27.0*, GLD-1 TGE inh 38.5*, EBV gp42 block 13.2, MEX-5 binding -10.9, Bcl-xL primary 67.7*, MCL1 BIM primary 90.8*, Bcl-xL conf 21.1, MCL1 BIM confirm 29.2, GLD-1 TGE cf 14.2 and eLon confirm 11.4.
Screening CC(C)(C)NC(=O)NC(=O)CN1CCc2ccccc21 returned E coli Lon inh -9.8, GLD-1 TGE inh 0.9, EBV gp42 block -6.6, MEX-5 binding -2.5, Bcl-xL primary 1.6 and MCL1 BIM primary 3.7.
COCCNC(=O)NC(=O)CN1CCCc2ccccc21 was read as E coli Lon inh 48.0*, GLD-1 TGE inh -5.2, EBV gp42 block 5.1, MEX-5 binding -3.1, Bcl-xL primary 51.1*, MCL1 BIM primary 73.5*, Bcl-xL conf 6.9, MCL1 BIM confirm 12.2 and eLon confirm 6.5.
Screening O=c1ccc2cc3c4c(c2o1)CCCN4CCC3 returned E coli Lon inh 79.8*, GLD-1 TGE inh 88.9*, EBV gp42 block 128.5*, MEX-5 binding inconclusive, Bcl-xL primary 97.0*, MCL1 BIM primary 105.1*, Bcl-xL conf 154.9*, MCL1 BIM confirm 182.4* and eLon confirm 22.1*.
For Cc1cc(C)c(S(=O)(=O)NCCSCc2ccco2)c(C)c1 the results were E coli Lon inh -8.3, GLD-1 TGE inh -2.7, Bcl-xL primary -1.7 and MCL1 BIM primary -4.3.
For O=C(CSc1nc2ccccc2c(=O)n1CCCN1CCOCC1)Nc1ccccc1OC(F)F the results were E coli Lon inh 4.1 and GLD-1 TGE inh 5.7.
Screening S=C(Cc1cccnc1)N1CCOCC1 returned E coli Lon inh 3.4, GLD-1 TGE inh 2.0, EBV gp42 block -8.6, MEX-5 binding -0.6, Bcl-xL primary 8.5 and MCL1 BIM primary 6.3.
Screening CC1(OC(=O)c2ccco2)C(=O)C=C2C=C(C3CC3)OC=C2C1=O (stereo not drawn) returned E coli Lon inh 25.4*, GLD-1 TGE inh 63.1*, MEX-5 binding -34.4*, Bcl-xL primary 75.0*, MCL1 BIM primary 79.4*, Bcl-xL conf 39.7*, MCL1 BIM confirm 58.7* and eLon confirm 13.0.
O=[N+]([O-])c1cc(CN2CCN(c3cccc(C(F)(F)F)c3)CC2)c2cccnc2c1O was read as GLD-1 TGE inh -8.3, EBV gp42 block -6.6, MEX-5 binding 0.0, Bcl-xL primary 2.5 and MCL1 BIM primary 9.9.
`Cc1ccc2cc3c(N)c(C(=O)N4CCOCC4)sc3nc2c1` gave E coli Lon inh 0.9, GLD-1 TGE inh -4.7, EBV gp42 block -2.7, MEX-5 binding -8.3, Bcl-xL primary 4.1 and MCL1 BIM primary 5.3.
For Cc1ccc(N2CCN(c3ccc(NCc4nc5ccccc5n4C)cc3)CC2)cc1 the results were E coli Lon inh 44.5*, GLD-1 TGE inh 62.6*, EBV gp42 block 7.0, MEX-5 binding 4.0, Bcl-xL primary 74.1*, MCL1 BIM primary 89.7*, Bcl-xL conf 52.3*, MCL1 BIM confirm 48.3*, GLD-1 TGE cf 62.6* and eLon confirm 4.6.
For CCC(=O)N(Cc1cc2ccc(C)cc2n2nnnc12)C1CCCCC1 the results were E coli Lon inh -3.2, GLD-1 TGE inh 8.4, EBV gp42 block -20.0, MEX-5 binding 1.3, Bcl-xL primary 1.8 and MCL1 BIM primary -1.8.
CC1CCCCN1C(=O)Cn1nnc(-c2cccnc2)n1 (stereo not drawn) was read as E coli Lon inh 26.5*, GLD-1 TGE inh 73.8*, EBV gp42 block 46.5, MEX-5 binding -15.7, Bcl-xL primary 84.7*, MCL1 BIM primary 91.3*, Bcl-xL conf 72.9*, MCL1 BIM confirm 110.3* and eLon confirm 0.3.
`C/C(=N/OC(=O)c1c(-c2ccccc2Cl)noc1C)c1cnccn1` gave E coli Lon inh -16.2, GLD-1 TGE inh -5.2, EBV gp42 block -3.9, MEX-5 binding 2.6, Bcl-xL primary 2.5 and MCL1 BIM primary -4.5.
Nc1c(NCc2ccccc2)c(=O)[nH]c(=O)n1Cc1ccccc1 was read as E coli Lon inh 15.4*, GLD-1 TGE inh 86.0*, EBV gp42 block 7.1, MEX-5 binding -18.5, Bcl-xL primary 70.0*, MCL1 BIM primary 88.0*, Bcl-xL conf 8.0, MCL1 BIM confirm 14.9 and eLon confirm 15.5.
